Laboratory results published in the supplement of paper PMC10849652.
About 8,800 targets were measured; listed, in parts, are those with a hit and a random draw of the rest. About 0.5% of all pairs of compound and target were hits. Unmarked numbers belong to inactive results.

These targets were tested with C1=CC=C(C=C1)[C@H](COC2=CC3=C(C=C2)NC(=O)N3)NC(=O)C4=CC=CN(C4=O)CC5=CC(=C(C=C5)F)F (assay: log2 fold change, soluble protein after heating vs DMSO (PISA); higher = thermal stabilisation; K562 lysate, 10 uM; active = over 0.2 and 3.5 SD of the protein, either way, in both replicates (recomputed)).
Outline: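 To prepare the extract, K562 pellets were dounce-homogenised in PBS pH 7.4 with 1 mM MgCl2, giving crude material at 1 mg/mL protein. This was treated with 10 μM compound for 30 min, then heated in aliquots for 3 min over 48°C-58°C before pooling and addition of NP-40 to 0.5% at 4°C. Centrifugation at 21,000xg for 90 min left soluble protein in the supernatant, which TMTpro 16plex LC-MS/MS quantified with equalised channel sums. Results are log-two fold changes in thermal stability compared with solvent controls, from duplicates.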

Chain of UniProt Q86WA6 (Q86WA6 whole entry, looked up): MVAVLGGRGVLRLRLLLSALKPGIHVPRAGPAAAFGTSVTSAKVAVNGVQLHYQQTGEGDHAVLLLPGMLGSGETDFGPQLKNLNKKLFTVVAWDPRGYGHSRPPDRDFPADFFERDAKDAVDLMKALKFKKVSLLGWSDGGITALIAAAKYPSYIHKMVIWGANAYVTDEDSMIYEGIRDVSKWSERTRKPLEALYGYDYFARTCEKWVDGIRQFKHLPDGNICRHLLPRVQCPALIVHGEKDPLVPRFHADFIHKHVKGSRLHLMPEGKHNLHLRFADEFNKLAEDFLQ
Chain of UniProt Q9BV29 (Q9BV29 whole entry, looked up): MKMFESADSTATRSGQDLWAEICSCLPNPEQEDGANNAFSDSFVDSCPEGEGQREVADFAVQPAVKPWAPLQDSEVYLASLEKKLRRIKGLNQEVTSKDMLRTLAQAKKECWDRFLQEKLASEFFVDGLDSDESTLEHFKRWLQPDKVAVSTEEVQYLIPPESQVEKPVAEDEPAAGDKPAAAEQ
Chain of UniProt Q9NW68 (Q9NW68 whole entry, looked up): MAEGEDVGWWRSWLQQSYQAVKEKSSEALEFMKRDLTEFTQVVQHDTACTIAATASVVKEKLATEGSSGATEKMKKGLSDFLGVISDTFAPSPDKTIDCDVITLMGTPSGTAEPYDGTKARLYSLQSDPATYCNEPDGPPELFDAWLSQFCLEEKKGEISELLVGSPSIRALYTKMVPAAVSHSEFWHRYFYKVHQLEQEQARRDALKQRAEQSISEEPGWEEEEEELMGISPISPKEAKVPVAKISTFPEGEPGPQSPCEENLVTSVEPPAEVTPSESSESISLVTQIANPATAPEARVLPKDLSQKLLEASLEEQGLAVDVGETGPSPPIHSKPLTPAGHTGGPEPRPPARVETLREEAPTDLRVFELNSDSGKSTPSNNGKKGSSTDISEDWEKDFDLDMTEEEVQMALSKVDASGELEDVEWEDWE
Chain of UniProt O60566 (O60566 whole entry, looked up): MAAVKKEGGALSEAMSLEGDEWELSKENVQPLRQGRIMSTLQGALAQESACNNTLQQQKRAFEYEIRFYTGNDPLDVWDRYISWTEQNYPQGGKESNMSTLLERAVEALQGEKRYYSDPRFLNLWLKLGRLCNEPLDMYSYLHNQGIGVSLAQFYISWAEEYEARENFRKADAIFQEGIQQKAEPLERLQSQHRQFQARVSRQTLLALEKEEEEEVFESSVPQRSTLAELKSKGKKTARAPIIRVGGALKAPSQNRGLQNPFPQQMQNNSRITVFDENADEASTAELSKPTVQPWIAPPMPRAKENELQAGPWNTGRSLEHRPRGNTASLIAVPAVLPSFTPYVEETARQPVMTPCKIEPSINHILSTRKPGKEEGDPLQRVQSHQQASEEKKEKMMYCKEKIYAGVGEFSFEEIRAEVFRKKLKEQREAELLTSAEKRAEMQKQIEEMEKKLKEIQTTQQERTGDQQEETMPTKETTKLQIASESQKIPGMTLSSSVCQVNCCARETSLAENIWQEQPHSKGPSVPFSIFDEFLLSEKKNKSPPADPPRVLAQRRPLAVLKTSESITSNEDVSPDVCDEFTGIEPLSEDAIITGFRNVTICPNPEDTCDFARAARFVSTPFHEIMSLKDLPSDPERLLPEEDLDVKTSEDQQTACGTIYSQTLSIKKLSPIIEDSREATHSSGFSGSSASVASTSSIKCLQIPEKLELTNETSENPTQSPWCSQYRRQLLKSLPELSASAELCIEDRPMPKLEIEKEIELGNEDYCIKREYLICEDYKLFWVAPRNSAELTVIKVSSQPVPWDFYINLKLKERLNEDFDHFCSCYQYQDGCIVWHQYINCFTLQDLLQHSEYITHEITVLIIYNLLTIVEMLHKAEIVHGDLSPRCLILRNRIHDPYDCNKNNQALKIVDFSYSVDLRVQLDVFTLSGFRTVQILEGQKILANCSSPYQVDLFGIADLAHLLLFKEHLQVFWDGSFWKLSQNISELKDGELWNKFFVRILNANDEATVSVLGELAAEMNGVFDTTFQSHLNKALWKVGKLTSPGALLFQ
Chain of UniProt Q9Y6K0 (Q9Y6K0 whole entry, looked up): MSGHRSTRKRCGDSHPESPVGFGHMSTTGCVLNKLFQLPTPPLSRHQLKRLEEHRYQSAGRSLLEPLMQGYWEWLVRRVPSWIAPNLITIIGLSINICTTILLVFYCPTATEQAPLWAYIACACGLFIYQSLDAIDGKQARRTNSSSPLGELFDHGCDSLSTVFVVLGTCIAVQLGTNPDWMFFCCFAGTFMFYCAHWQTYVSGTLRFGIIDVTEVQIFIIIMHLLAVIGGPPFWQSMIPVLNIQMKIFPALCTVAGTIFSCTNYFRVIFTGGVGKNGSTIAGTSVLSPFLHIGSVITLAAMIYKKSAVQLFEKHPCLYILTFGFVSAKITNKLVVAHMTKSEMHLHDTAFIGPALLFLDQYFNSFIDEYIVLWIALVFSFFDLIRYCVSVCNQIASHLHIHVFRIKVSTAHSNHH
Chain of UniProt Q00536 (Q00536 whole entry, looked up): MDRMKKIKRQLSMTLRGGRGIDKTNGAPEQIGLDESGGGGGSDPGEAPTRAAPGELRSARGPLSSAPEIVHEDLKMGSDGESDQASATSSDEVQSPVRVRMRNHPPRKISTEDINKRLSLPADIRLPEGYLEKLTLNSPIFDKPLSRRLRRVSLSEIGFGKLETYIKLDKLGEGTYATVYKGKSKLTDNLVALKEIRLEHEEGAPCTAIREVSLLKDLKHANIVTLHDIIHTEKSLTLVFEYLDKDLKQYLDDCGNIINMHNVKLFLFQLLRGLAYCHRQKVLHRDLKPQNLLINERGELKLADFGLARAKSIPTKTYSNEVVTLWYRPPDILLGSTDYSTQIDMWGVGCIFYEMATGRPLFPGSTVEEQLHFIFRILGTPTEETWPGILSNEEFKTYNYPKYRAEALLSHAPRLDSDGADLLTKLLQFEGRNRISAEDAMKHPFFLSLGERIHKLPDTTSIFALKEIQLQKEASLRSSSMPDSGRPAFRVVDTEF
Chain of UniProt Q9BSU1 (Q9BSU1 whole entry, looked up): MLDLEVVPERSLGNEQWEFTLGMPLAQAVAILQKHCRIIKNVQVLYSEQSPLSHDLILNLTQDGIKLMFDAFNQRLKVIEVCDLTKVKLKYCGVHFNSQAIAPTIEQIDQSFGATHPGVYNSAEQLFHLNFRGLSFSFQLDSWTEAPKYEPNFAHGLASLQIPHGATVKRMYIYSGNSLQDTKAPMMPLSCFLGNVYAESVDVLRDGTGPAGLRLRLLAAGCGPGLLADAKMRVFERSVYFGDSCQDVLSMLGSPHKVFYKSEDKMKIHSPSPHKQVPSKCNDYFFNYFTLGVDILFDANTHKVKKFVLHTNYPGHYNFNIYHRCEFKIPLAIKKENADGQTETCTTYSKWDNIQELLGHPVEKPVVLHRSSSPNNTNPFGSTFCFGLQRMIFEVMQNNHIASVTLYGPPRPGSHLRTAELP
Chain of UniProt P27824 (P27824 whole entry, looked up): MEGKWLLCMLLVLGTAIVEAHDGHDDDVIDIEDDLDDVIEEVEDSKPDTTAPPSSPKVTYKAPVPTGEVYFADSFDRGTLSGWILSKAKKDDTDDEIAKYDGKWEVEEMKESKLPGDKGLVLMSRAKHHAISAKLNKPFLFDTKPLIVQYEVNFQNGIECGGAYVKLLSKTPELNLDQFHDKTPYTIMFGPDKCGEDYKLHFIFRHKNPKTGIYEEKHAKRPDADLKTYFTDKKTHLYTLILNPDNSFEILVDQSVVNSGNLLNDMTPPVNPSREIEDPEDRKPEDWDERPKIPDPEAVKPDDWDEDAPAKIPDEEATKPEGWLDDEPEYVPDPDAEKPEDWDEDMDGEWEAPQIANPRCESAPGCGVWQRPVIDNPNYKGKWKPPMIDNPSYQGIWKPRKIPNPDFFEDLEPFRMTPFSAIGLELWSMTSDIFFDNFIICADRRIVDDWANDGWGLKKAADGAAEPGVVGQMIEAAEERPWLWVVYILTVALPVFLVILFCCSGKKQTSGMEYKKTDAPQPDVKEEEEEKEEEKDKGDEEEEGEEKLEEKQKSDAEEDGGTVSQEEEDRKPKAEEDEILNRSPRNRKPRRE
Chain of UniProt Q53HL2 (Q53HL2 whole entry, looked up): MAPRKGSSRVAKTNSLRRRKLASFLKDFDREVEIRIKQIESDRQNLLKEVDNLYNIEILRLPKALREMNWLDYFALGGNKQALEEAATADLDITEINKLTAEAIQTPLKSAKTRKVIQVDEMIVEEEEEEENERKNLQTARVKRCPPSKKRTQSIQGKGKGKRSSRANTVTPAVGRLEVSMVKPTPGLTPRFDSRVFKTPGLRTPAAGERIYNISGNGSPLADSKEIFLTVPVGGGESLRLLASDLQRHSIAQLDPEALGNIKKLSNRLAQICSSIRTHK
Chain of UniProt P15313 (P15313 whole entry, looked up): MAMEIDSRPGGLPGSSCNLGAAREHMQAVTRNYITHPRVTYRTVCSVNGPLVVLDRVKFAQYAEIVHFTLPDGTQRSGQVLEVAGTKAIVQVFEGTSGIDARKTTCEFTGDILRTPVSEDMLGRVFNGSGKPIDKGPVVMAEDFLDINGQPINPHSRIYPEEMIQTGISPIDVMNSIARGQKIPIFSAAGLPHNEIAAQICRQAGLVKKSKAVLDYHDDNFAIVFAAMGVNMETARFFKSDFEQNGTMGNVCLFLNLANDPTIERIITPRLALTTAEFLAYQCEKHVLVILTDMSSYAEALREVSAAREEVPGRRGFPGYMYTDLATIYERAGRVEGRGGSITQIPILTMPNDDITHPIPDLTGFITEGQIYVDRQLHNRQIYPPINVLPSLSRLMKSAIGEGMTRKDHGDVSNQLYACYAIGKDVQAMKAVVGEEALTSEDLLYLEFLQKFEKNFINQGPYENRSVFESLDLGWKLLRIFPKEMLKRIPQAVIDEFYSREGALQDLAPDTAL
Chain of UniProt Q8N5I9 (Q8N5I9 whole entry, looked up): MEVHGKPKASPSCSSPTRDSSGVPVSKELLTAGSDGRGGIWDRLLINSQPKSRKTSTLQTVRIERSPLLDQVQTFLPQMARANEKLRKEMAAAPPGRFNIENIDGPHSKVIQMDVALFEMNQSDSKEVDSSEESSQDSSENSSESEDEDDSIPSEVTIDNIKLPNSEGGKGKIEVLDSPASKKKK

Target | log2 fold change
CAPNS1 (UniProt U3KPR7) | 0.019
C3orf33 (UniProt Q6P1S2) | 0.074
BPHL (UniProt Q86WA6) | 0.284
CDK16 isoform 2 (UniProt Q00536) | -0.02
CAMK2B (UniProt Q13554) | 0.036
CCP110 (UniProt O43303) | -0.026
CAMLG (UniProt P49069) | 0.058
AUH (UniProt Q13825) | 0.034
CDCA8 (UniProt Q53HL2) | 0.038
CDC42EP4 (UniProt Q9H3Q1) | 0.113
CDK5RAP2 (UniProt Q96SN8) | 0.018
CDK5RAP3 isoform 4 (UniProt Q96JB5) | -0.011
CCDC32 isoform 2 (UniProt Q9BV29) | -0.132
CCDC85B (UniProt Q15834) | -0.033
BCAR1 isoform 6 (UniProt P56945) | 0.01
ATP6V1B1 (UniProt P15313) | 0.023
CANX isoform 2 (UniProt P27824) | 0.05
CDK17 isoform 2 (UniProt Q00537) | 0.072
CDC123 (UniProt O75794) | -0.035

Target | log2 fold change
BLM (UniProt P54132) | 0.059
ATAD3B (UniProt Q5T9A4) | 0.082
CCDC130 (UniProt P13994) | 0.01
BAG4 (UniProt O95429) | 0.059
CASC4 (UniProt Q6P4E1) | -0.008
CEP128 (UniProt Q6ZU80) | -0.38
C12orf45 (UniProt Q8N5I9) | 0.074
ATXN2 (UniProt Q99700) | 0.013
CBX5 (UniProt P45973) | 0.04
BSDC1 (UniProt Q9NW68) | 0.155
ATG10 (UniProt Q9H0Y0) | 0.008
CEP76 (UniProt Q8TAP6) | -0.009
C16orf70 (UniProt Q9BSU1) | -0.007
CARD11 (UniProt Q9BXL7) | 0.193
CCT6A (UniProt P40227) | 0.007
BUB1B isoform 3 (UniProt O60566) | -0.013
BTK isoform 2 (UniProt Q06187) | -0.049
CAMK2G isoform 8 (UniProt Q13555) | 0.048
CEPT1 (UniProt Q9Y6K0) | -0.13
